Source: PubChem (The Scripps Research Institute Molecular Screening Center)
GPR151 activ: activators of human GPR151, primary screen, cell-based, PathHunter beta-arrestin, luminescence | G-protein coupled receptor 151 (Homo sapiens), Q8TDV0 | PathHunter beta-arrestin GPR151 cells | activation, % at 11.2 µM | hit rate 1% among 650,000 | AID 1508602, 2020; in the data active = activation above about 4.9%;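 also: 0% = median of compound wells and 100% = cells with positive control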
MITF primary: MITF inhibitors, primary screen, biochemical, AlphaScreen, human; inhibition, % at 2.6 µM; AlphaScreen MITF homodimerization, bead proximity signal; Microphthalmia-associated transcription factor (Homo sapiens), O75030; AID 1259374, 2018; hit rate 0.91% among 650,000; in the data active = inhibition above about 50%;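 also: 0% = vehicle wells with protein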
Target sequence (O75030 whole entry, looked up): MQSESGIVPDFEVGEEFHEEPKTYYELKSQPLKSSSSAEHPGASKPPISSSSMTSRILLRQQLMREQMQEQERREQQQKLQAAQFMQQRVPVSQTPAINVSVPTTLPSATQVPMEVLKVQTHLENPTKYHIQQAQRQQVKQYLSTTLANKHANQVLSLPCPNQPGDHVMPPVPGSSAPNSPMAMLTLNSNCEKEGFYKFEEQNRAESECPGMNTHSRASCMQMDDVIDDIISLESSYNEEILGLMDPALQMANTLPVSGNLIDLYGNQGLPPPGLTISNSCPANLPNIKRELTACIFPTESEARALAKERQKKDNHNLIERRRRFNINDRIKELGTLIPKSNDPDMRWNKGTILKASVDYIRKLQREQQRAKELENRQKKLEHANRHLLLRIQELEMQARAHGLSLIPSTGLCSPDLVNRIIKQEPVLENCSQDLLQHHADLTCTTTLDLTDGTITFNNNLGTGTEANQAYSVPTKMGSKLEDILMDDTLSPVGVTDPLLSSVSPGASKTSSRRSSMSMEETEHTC
TEAD-YAP block: TEAD-YAP interaction inhibition, primary screen, TEAD-YAP interaction inhibitor project, luminescence, HEK-TIYL cells; TEAD-Gal4/YAP UAS-luciferase luminescence; inhibition, % at 9.12 µM; hit rate 1.4% among 640,000; in the data active = inhibition above about 32%;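 also: 0% = median of test compound wells and 100% = reference inhibitor wells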
FBW7 act: FBW7 E3 ligase activators, primary screen, biochemical, AlphaScreen, human. AID 1259310, 2017. hit rate 0.13% among 650,000. F-box/WD repeat-containing protein 7 (Homo sapiens), Q969H0. normalized activity (activation), % at 26.1 µM. AlphaScreen FBW7–phospho-cyclin E peptide binding, activator screen; in the data active = normalized activity above about 1.9%;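 also: purified mutant Fbw7 with reduced substrate affinity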
GPR151 conf act: GPR151 activators, triplicate retest, confirmation, cell-based, PathHunter beta-arrestin, luminescence; shares compounds with GPR151 activ; GPR151 PathHunter beta-arrestin cells, 90 min; % of EA-reagent control over plate median; activation, % at 11.2 µM; 6,700 tested, under 10 active; AID 1508609, 2020;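 active = mean percent activation across replicates above the confirmation screen cutoff of 4.91%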
GPR119 ag: GPR119 activators in beta-arrestin cells, counter-screen for GPR151 activator project, cell-based, PathHunter beta-arrestin, luminescence, triplicate; hit rate 0.3% among 6,700; shares compounds with GPR151 activ; 90 min; 0 = compound-well median, 100 = enzyme-acceptor control; activation, % at 11.2 µM;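 active = mean percent activation in the counterscreen above 29.09%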;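 also: counterscreen on off-target GPR119 to flag nonselective hits from the GPR151 activator screen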
Active calls of the source: *; / = not tested or not shown; ! = a repeat was not active. A selection: hits, their analogues and other compounds. The true share with any hit is near 3.5%.

SMILES	GPR151 activ	MITF primary	TEAD-YAP block	FBW7 act	GPR151 conf act	GPR119 ag
CCOC(=O)C1=C(N)Oc2cc(O)ccc2C12C(=O)N1c3c(cccc32)C(C)CC1(C)C (stereo not given)	0	6	8	0	/	/
CCOc1ccc(-n2c(/C=C/c3ccccc3)nc3ccccc3c2=O)cc1	6.9*	-4	13	0	0	-6
Nc1nc2nonc2n2nnnc12	1	-8	8	0	/	/
COc1cc(CNCCc2cccc(F)c2)cc(OC)c1	3	45	8	0	/	/
COc1cc(C=C2C(=O)NC(=S)NC2=O)ccc1OC(=O)c1ccc(C)cc1	6.6*	13	1	0	-1	2
CC(Cc1cccnc1)NCc1c(C(=O)N2CCCCCCC2)nc2ccc(Cl)cn12 (stereo not given)	5.0*	-5	-10	0	0	-2
CCC(CC)N1CCN(Cc2ccc(F)c(F)c2)C(CCO)C1 (stereo not given)	-1	0	-2	0	/	/
CCC(CO)NC(=O)[C@@H]1C=C2c3cccc4[nH]cc(c34)C[C@H]2N(C)C1 (stereo not given in full)	0	22	12	0	/	/
CC1(C)C(C(=O)Nc2cccc3ccccc23)C1(C)C	0	3	2	0	/	/
CC(C)C/C(=N/O)c1c[nH]c2ccccc12	2	-4	-4	0	/	/
Cc1ccccc1C(=O)Nc1ccc(Cl)cc1C(=O)c1ccccc1Cl	1	11	-6	0	/	/
COc1cc(OC)cc(C(=O)NC(=S)N2CC3CC(C2)c2cccc(=O)n2C3)c1 (stereo not given)	7.5*	-3	1	0	-1	2
CCCCOC(=O)C1=C(N)OC(C)=C(C(=O)OCCOC)C12C(=O)Nc1ccccc12 (stereo not given)	5.3*	1	7	0	0	2
COc1ccccc1CN1CCN(C(=O)COc2ccccc2)CC1	-1	39	5	0	/	/
CC(Cc1cccc(C(F)(F)F)c1)NCCCc1ccccc1 (stereo not given)	9.1*	-9	/	0	0	-5
CCOC(=O)c1c(C)n(Cc2ccccc2)c2ccc(OCC(O)Cn3nc(C)c(Br)c3C)cc12 (stereo not given)	1	4	-2	0	/	/
CCOC(=O)c1c(CN2CCCCC2)n(Cc2ccccc2)c2cc(Br)c(O)cc12	5.0*	-6	-8	0	1	15
Cc1ccsc1C(=O)C1CCCN(C2CCN(Cc3ccco3)CC2)C1 (stereo not given)	1	-2	-5	0	/	/
O=C1CC(c2cnc[nH]2)C2(CCCCC2)O1 (stereo not given)	7.9*	2	-6	0	-1	-5
O=c1cccc2n1CC1CC2CN(Cc2cc(F)ccc2F)C1 (stereo not given)	1	0	2	0	/	/
C[C@H]1C/C=C/[C@H]2[C@@H]3O[C@]3(C)[C@@H](C)[C@H]3[C@H](Cc4ccccc4)NC(=O)[C@]32OC(=O)O/C=C/[C@](C)(O)C1=O	11*	12	-2	0	0	-5
C=C(C)[C@@H]1C2C(=O)O[C@H]1[C@H]1OC(=O)[C@@]34OC3C[C@]2(O)[C@@]14C (stereo not given in full)	7.9*!	18	5	0	0	-10
COc1ccc(CNCCC2(c3ccccc3)CCOC(C)(C)C2)cc1OC (stereo not given)	2	3	0	0	/	/
O=C1CSC(c2ccc([N+](=O)[O-])cc2)c2c(-c3ccccc3)nn(-c3ccccc3)c2N1 (stereo not given)	2	5	3	0	/	/
O=C(Cn1c(=S)[nH]c2ccccc2c1=O)N1CC2CC(C1)c1cccc(=O)n1C2 (stereo not given)	0	10	0	0	/	/
SMILES	GPR151 activ	MITF primary	TEAD-YAP block	FBW7 act	GPR151 conf act	GPR119 ag
O=c1oc2ccccc2c(O)c1C(c1ccc2c(c1)OCO2)c1c(O)c2ccccc2oc1=O	15*	-10	-7	0	0	4
CC[C@@]1(O)C[C@H](O[C@H]2C[C@H](N(C)C)[C@H](O)[C@H](C)O2)c2c(cc3c(c2O)C(=O)c2c(O)ccc(O)c2C3=O)[C@H]1C(=O)OC	1	17	-9	0	/	/
CCC(C)N1CCN(Cc2ccc([N+](=O)[O-])cc2)CC1 (stereo not given)	-2	41	-8	0	/	/
CN1CCN(Cc2ccc(F)cc2F)CC1	2	41	2	0	/	/
Cc1ccccc1NC(=O)C1C(C)(C)C1(C)C	9.3*	0	6	0	0	7
COc1ccccc1CN1CCN(Cc2ccccc2F)CC1	0	46	-4	1	/	/
COc1ccc(CN2CCN(Cc3ccc(Br)cc3)CC2)cc1Br	0	33	-3	-1	/	/
CN(C)[C@@H]1C(=O)C(C(N)=O)=C(O)[C@@]2(O)C(=O)C3=C(O)c4c(O)cccc4[C@@](C)(O)[C@H]3C[C@@H]12	0	11	-16	0	/	/
O=c1c2cc(Cl)cc(Cl)c2nc(CN2CCOCC2)n1-c1ccccc1F	17*	7	6	0	0	-3
Cc1nn(Cc2ccccc2)c(Cl)c1C(=O)NC1CCCCCC1	7.4*	/	/	/	-1	-10
O=C(O)CN1C2=[N+](CCS2)CC1c1ccccc1 (stereo not given)	-1	3	-13	0	/	/
CC1=C(C(=O)OC(C)C)C2(C(=O)Nc3ccccc32)C(C(=O)OC(C)C)=C(N)O1 (stereo not given)	0	5	7	0	/	/
COc1ccc(CN2CCNCC2)cc1Br	-1	10	19	0	/	/
CC[C@@H]1C(=O)OC[C@@H]1Cc1cncn1C	9.6*!	-7	2	0	0	-6
COC(=O)C1(C#N)CC2c3ccccc3C1c1ccccc12 (stereo not given)	3	-1	3	0	/	/
C=CCOC(=O)C1=C(C)OC(N)=C(C(=O)OCc2ccccc2)C12C(=O)Nc1ccccc12 (stereo not given)	6.3*	20	8	0	1	3
CCN1CC2(COC)CC[C@H](O)C34C5C[C@@H]6C(OC)C[C@@](O)(C5[C@H]6OC(C)=O)[C@@H](CC23)[C@@H]14 (stereo not given in full)	5.4*	-1	3	0	0	8
O=[N+]([O-])N=C1NCN(C2CCN(Cc3ccccc3)CC2)CN1	5.5*	-3	-10	0	1	1
O=c1c2ccccc2nc(/C=C/c2ccccc2)n1-c1ccc(Cl)cc1	4.9*	-19	12	0	0	-6
COc1ccc2oc3c(c2c1)NC(=O)CN=C3c1ccccc1	6.9*	13	-11	0	1	-1
O=c1c2cc(Cl)ccc2[nH]c(=S)n1-c1ccccc1	0	-8	-29	0	/	/
CN1C2CCC1CC(OC(=O)C(c1ccccc1)c1ccccc1)C2 (stereo not given)	5.1*	22	-6	1	1	1
COC(=O)C(O)(c1cc(C)c2cccnc2c1O)C(F)(F)F (stereo not given)	-1	46	10	-1	/	/
